# Reference: PubChem BioAssay (EPA / NIEHS)
# Several values for one entry are separate records, joined by “and”; a condition that tells them apart may be missing. Equal values may be shown once. Inconclusive results are not listed. More than one record can exist for a structure, and the calls need not agree. Activity calls are given as the source filed them. Rule for the calls, unless noted: active = hit-call score of the fitted dose curve at least 0.9, where 1 is the maximum; inactive = score below 0.9.
# Tests used:
# PGR (gene 5241) = PGR (gene 5241) (UniProt P06401); test: TOX21_PR_LUC_Followup_Agonist: Tox21 HEK293 Progesterone Receptor (PR) Agonism Luciferase Follow-Up Assay (AID 2283937)
# In short: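 Cells: HEK293-PR-A-luc, 3,000/well, 10% charcoal-stripped FBS assay medium. Compound added after 5 h; 16 h, 37C, 0% CO2. ONE-Glo luciferase, luminescence. Positive fit vs DMSO.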
# [1] = CCTE_Harrill_HTTr_Apoptosis_MCF7: CCTE's 6-hour Apoptosis Assessment for the High-Throughput Transcriptomics (HTTr) Platform, in MCF-7 cells cultured in DMEM + 10% fetal bovine serum, Harrill Lab (AID 2284011)
# In short: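 MCF-7 (DMEM + 10% FBS), 384-well; 8-pt dilution series, 6 h chemical exposure; caspase-3/7 activation via CellEvent Caspase 3/7 Green, HCI; bidirectional fit vs DMSO.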
# [2] = CCTE_Harrill_HTTr_CellCount_MCF7: CCTE's Cell Proliferation Assessment for the High-Throughput Transcriptomics (HTTr) Platform, Harrill Lab (AID 2284012; active = hit-call score of the fitted dose curve at least 0.9, where 1 is the maximum;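 note: count of Hoechst-stained nuclei per well by high-content imaging in MCF-7 cells; cells exposed to compound for six hours; intended direction is loss of nuclei count meaning fewer cells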)
# In short: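 Chemicals in eight-point dilution series are added to MCF-7 cells for six hours, nuclei are stained with Hoechst and imaged, and per-well nuclei counts are fitted in both directions relative to DMSO controls.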
# [3] = target: Thyroid hormone receptor alpha (Rattus norvegicus) + Thyroid hormone receptor beta (Rattus norvegicus) (UniProt P18113+P63059); test: TOX21_TR_LUC_GH3_Agonist_Followup: Tox21 GH3 Thyroid Hormone Receptor Agonism Luciferase Follow-Up Assay (AID 2283939; active = hit-call score of the fitted dose curve at least 0.9, where 1 is the maximum)
# In short: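 Rat GH3 cells (1,500/well) in serum-free assay medium, treated with 15-point series, 92 uM to 5 nM final, for 24 h at 37C. Luciferase via ONE-Glo luminescence; gain of signal fitted against DMSO, T3 positive control.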
# THRA (gene 7067) = THRA (gene 7067) (UniProt P10827); test: TOX21_TRA_COA_Agonist_Followup_ratio: Tox21 Thyroid Hormone Receptor alpha Agonism through Coactivator Recruitment Follow-Up Assay, Ratio (AID 2283948)
# In short: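 Follow-up specificity assay in which TRα ligand-binding domain, expressed as a GST fusion, recruits a fluorescein-labelled SRC-2 peptide. Energy transfer from a terbium anti-GST antibody gives the acceptor/donor ratio, fitted upward relative to DMSO.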
# THRB (gene 7068) = THRB (gene 7068) (UniProt P10828); test: TOX21_TRB_COA_Agonist_Followup_ratio: Tox21 Thyroid Hormone Receptor beta Agonism through Coactivator Recruitment Follow-Up Assay, Ratio (AID 2283963)
# In short: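 Agonism is measured as coactivator recruitment in a purified-protein TR-FRET format, using GST-TRβ LBD at 5.0 nM, fluorescein-SRC-2 peptide at 200 nM and Tb-labeled anti-GST antibody at 2 nM. Values are 520:495 nm ratios relative to DMSO (0%) and T3 (100%).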
# [4] = target: Retinoic acid receptor RXR-alpha (Homo sapiens) (UniProt P19793); test: TOX21_TR_RXR_BLA_Agonist_Followup_ratio: Tox21 Thyroid Hormone Receptor beta Retinoid X Receptor alpha (RXRa) Agonism Beta-lactamase (BLA) Follow-Up Assay, Ratio (AID 2283968; active = hit-call score of the fitted dose curve at least 0.9, where 1 is the maximum)
# In short: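 HEK293T RXRa-bla, qHTS; cpd 11-pt conc. in triplicate, 16 h 37C/5% CO2; CCF4-AM 2 h RT; ratio 460:530 nm; agonist direction vs DMSO; 9-cis retinoic acid as positive control.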
# [5] = TOX21_TR_RXR_BLA_Agonist_Followup_viability: Viability Assessment in the Tox21 Thyroid Hormone Receptor beta Retinoid X Receptor alpha (RXRa) Agonism Beta-lactamase (BLA) Follow-Up Assay (AID 2283970; active = hit-call score of the fitted dose curve at least 0.9, where 1 is the maximum)
# In short: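 Cells: HEK293T RXRa-UAS-bla, 2,500/well; medium phenol red-free DMEM + 2% charcoal-stripped FBS; 16h, 37C/5% CO2; qHTS concentration series. Read: CellTiter-Glo luminescence (ATP); bidirectional fit, DMSO = baseline.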
# [6] = CCTE_Deisenroth_DEVTOX-GLR_legacy_CellCount: (Legacy) Viability Assessment in CCTE's DevTox GLR-Endo Assay, Deisenroth Lab (AID 2284331); details: actives raise or lower the signal
# In short: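 Seed RUES2-GLR 24 h; differentiate 48 h, dosing at 0 and 24 h; fix, stain nuclei; image 5 fields/well; count nuclei. Conc. 1 nM - 200 uM, single technical replicate, n=4 experiments; bidirectional fit vs 0.2% DMSO.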
# [7] = tested on: SRY-box transcription factor 2 (SOX2) Protein Expression, Deisenroth Lab, SOX2 (gene 6657); test: CCTE_Deisenroth_DEVTOX-GLR_Endo_SOX2: CCTE's DevTox GLR-Endo Assay Evaluation of SRY-box transcription factor 2 (SOX2) Protein Expression, Deisenroth Lab (AID 2284412; active = hit-call score of the fitted dose curve at least 0.9, where 1 is the maximum)
# In short: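 RUES2-GLR human pluripotent cells were seeded 24 h, then differentiated 48 h with two chemical exposures 24 h apart. Cells were fixed, nuclei stained and imaged by high-content microscopy. Endpoint is %SOX2+ cells over cell count, minus 0.2% DMSO control; 10-point series 1 nM–200 uM.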
# [8] = tested on: SRY-box transcription factor 17 (SOX17) Protein Expression, Deisenroth Lab, SOX17 (gene 64321); test: CCTE_Deisenroth_DEVTOX-GLR_Endo_SOX17: CCTE's DevTox GLR-Endo Assay Evaluation of SRY-box transcription factor 17 (SOX17) Protein Expression, Deisenroth Lab (AID 2284413)
# In short: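 Seed RUES2-GLR cells 24 h; start endoderm differentiation; dose at 0 and 24 h (1 nM - 200 uM, 10 points); fix at 48 h, stain nuclei, image 5 fields/well; compute SOX17+/total cells vs 0.2% DMSO.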
# [9] = tested on: Brachyury (BRA) Protein Expression, TBXT (gene 6862); test: CCTE_Deisenroth_DEVTOX-GLR_Endo_BRA: CCTE's DevTox GLR-Endo Assay Evaluation of Brachyury (BRA) Protein Expression, Deisenroth Lab (AID 2284417)
# In short: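 Percent BRA+ (mesoderm) RUES2-GLR cells after 48 h differentiation with two exposures, 1 nM - 200 uM; 0.2% DMSO control subtracted.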
# [10] = CCTE_Deisenroth_DEVTOX-GLR_Endo_CellCount: Viability Assessment in CCTE's DevTox GLR-Endo Assay, Deisenroth Lab (AID 2284420)
# In short: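 Human pluripotent RUES2-GLR line; 24 h pre-seed; 48 h endoderm-directed differentiation; 2 doses, q24h; 10 conc., 1 nM - 200 uM; fix + nuclear dye; 5 fields/well imaged; readout = nuclei count, % change vs 0.2% DMSO; n=4.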
# [11] = tested on: SRY-box transcription factor 17 (SOX17) Protein Expression, Deisenroth Lab, SOX17 (gene 64321); test: CCTE_Deisenroth_DEVTOX-GLR_Pluri_SOX17: CCTE's DevTox GLR-Pluri Assay Evaluation of SRY-box transcription factor 17 (SOX17) Protein Expression, Deisenroth Lab (AID 2284427; active = hit-call score of the fitted dose curve at least 0.9, where 1 is the maximum)
# In short: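 Human RUES2-GLR pluripotent line; 24 h seeding, 48 h defined-media differentiation, 2 doses q24h, 10 conc 1 nM - 200 uM. Fix, nuclear stain, image 5 fields/well. Endpoint = %SOX17+ minus 0.2% DMSO; n=4.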
# [12] = tested on: Brachyury (BRA) Protein Expression, Deisenroth Lab, TBXT (gene 6862); test: CCTE_Deisenroth_DEVTOX-GLR_Pluri_BRA: CCTE's DevTox GLR-Pluri Assay Evaluation of Brachyury (BRA) Protein Expression, Deisenroth Lab (AID 2284429; active = hit-call score of the fitted dose curve at least 0.9, where 1 is the maximum)
# In short: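 An inducible fluorescent BRA reporter in RUES2-GLR cells tracks mesoderm differentiation. Compounds (10 concentrations, 1 nM - 200 uM) are dosed twice within a 48-h differentiation. The endpoint subtracts the 0.2% DMSO control from percent BRA+ cells.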
# [13] = CCTE_Deisenroth_DEVTOX-GLR_Pluri_CellCount: Viability Assessment in CCTE's DevTox GLR-Pluri Assay Evaluation of Total Cell Counts, Deisenroth Lab (AID 2284430)
# In short: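 RUES2-GLR human pluripotent cells, seeded 24 h, then differentiated 48 h with two chemical exposures 24 h apart; 10-point series 1 nM - 200 uM. Fixed, nuclear-stained, imaged (5 fields/well); nuclei count as % change vs 0.2% DMSO.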
# [14] = CCTE_Shafer_MEA_dev_firing_rate_mean: CCTE's Neural Network Formation Assay for Mean Firing Rate, Shafer Lab (AID 2284031);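 note: curve fitted for loss of firing so AC50 reflects decreased mean firing rate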
# In short: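 Rat primary cortical neurons were seeded on multielectrode arrays and treated from plating through day 12, with redosing at each feed. Spontaneous spiking was recorded four times; mean firing rate AUC was fitted downward against DMSO.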
# [15] = CCTE_Shafer_MEA_dev_per_burst_spike_percent: CCTE's Neural Network Formation Assay for Percent of Spikes in a Burst, Shafer Lab (AID 2284032);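 note: fitted as a decrease in burst spike percentage below DMSO baseline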
# In short: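 Rat primary cortical neurons on 16-electrode MEA wells, dosed from plating day 0 for 12 days with renewal on DIV 5 and 9; spikes-in-bursts percentage averaged over bursting electrodes, collapsed as AUC across days 5, 7, 9, 12; loss direction versus DMSO.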
# [16] = CCTE_Shafer_MEA_dev_active_electrodes_number: CCTE's Neural Network Formation Assay for Number of Active Electrodes, Shafer Lab (AID 2284040; active = hit-call score of the fitted dose curve at least 0.9, where 1 is the maximum;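 note: potency for loss of active electrodes versus DMSO so lower counts are hits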)
# In short: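 Primary rat cortical neurons on 16-electrode MEA wells, exposed from day 0 through day 12 with compound renewed at DIV 5 and 9 feeds. Active electrodes (mean firing ≥5 spikes/min) counted at DIV 5, 7, 9, 12; trapezoidal AUC across days, loss-of-signal versus DMSO.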
# [17] = CCTE_Shafer_MEA_dev_inter_network_spike_interval_mean: CCTE's Neural Network Formation Assay for Mean Inter-network Spike Interval, Shafer Lab (AID 2284047);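 for AC50: potency for a decrease in mean inter-network spike interval below DMSO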
# In short: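 Compound was given at plating to primary rat cortical neurons and renewed with full medium changes on DIV 5 and 9. Extracellular activity was recorded on days 5, 7, 9, 12; AUC values were fitted for loss relative to DMSO control.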
# Sequence of PGR (gene 5241) (P06401 whole entry, looked up): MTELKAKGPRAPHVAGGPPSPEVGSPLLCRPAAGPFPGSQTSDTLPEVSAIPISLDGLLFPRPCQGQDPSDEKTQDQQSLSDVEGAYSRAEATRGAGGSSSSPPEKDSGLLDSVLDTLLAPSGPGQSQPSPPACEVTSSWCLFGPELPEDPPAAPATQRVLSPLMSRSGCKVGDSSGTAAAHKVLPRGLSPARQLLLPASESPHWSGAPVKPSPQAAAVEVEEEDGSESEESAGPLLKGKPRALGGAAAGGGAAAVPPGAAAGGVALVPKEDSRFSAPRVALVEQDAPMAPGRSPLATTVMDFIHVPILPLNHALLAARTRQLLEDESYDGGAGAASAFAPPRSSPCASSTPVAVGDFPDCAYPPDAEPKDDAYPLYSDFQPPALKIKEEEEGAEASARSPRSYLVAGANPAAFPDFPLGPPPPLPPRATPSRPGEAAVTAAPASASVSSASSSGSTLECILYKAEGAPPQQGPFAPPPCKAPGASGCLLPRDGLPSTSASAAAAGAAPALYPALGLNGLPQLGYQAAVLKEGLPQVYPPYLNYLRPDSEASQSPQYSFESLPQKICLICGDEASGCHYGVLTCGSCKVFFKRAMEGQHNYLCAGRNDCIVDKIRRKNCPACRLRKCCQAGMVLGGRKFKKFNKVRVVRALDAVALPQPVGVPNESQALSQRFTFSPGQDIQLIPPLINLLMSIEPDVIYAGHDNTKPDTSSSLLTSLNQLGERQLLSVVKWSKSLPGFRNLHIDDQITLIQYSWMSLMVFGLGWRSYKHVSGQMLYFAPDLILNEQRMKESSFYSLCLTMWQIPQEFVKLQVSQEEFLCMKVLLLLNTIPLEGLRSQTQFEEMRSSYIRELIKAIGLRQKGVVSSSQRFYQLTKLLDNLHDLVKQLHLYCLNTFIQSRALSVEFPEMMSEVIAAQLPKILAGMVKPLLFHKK
# Sequence of Retinoic acid receptor RXR-alpha (Homo sapiens) (P19793 whole entry, looked up): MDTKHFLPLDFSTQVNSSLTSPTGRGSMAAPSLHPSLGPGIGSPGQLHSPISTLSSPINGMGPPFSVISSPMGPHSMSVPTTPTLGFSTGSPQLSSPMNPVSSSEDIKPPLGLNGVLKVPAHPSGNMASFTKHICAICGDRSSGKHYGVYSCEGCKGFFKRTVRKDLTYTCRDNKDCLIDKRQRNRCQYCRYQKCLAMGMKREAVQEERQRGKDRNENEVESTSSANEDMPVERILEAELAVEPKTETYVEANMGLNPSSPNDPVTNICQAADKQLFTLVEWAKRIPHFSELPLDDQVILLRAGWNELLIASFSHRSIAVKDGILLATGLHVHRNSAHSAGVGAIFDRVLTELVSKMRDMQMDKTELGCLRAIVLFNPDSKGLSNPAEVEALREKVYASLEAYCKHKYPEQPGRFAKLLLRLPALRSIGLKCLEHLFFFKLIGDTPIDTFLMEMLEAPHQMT
# Sequence of THRB (gene 7068) (P10828 whole entry, looked up, the tested form may be a part): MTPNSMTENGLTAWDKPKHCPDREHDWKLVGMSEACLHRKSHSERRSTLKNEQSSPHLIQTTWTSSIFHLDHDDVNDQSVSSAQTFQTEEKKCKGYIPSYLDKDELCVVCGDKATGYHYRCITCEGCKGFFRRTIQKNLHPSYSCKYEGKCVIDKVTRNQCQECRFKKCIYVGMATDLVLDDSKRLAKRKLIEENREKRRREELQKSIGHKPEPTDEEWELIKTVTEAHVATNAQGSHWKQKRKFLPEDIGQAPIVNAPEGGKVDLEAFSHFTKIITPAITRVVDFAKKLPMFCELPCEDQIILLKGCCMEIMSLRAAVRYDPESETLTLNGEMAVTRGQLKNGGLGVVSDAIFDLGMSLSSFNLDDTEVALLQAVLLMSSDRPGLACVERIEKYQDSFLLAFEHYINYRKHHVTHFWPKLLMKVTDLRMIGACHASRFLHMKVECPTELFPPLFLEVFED
# Sequence of Thyroid hormone receptor alpha (Rattus norvegicus) + Thyroid hormone receptor beta (Rattus norvegicus) (P63059 whole entry, looked up): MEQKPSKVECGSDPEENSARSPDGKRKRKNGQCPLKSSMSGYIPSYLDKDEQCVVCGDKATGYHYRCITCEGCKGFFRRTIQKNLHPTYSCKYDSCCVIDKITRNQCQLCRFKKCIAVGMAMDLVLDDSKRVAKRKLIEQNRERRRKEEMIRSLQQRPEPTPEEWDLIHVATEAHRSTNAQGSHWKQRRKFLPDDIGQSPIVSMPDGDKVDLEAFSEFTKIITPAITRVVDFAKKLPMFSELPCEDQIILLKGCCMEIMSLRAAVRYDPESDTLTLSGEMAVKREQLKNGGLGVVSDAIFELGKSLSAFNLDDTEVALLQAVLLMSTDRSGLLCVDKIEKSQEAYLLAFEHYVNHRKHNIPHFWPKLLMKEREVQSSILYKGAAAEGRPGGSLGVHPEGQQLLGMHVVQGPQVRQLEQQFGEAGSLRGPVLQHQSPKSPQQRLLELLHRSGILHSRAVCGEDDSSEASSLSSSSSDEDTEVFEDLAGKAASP
# Sequence of Thyroid hormone receptor alpha (Rattus norvegicus) + Thyroid hormone receptor beta (Rattus norvegicus) (P18113 whole entry, looked up): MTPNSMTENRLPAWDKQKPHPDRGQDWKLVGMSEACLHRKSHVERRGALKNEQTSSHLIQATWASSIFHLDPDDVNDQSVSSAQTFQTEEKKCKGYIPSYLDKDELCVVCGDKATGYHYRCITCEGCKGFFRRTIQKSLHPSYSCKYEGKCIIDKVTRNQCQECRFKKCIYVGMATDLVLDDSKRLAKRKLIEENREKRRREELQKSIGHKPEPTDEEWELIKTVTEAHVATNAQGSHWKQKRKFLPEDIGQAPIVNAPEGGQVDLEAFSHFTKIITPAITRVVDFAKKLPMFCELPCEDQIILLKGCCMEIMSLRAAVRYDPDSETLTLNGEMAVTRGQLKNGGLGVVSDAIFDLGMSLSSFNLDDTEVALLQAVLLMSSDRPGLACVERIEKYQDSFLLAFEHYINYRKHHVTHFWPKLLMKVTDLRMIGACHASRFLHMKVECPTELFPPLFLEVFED
# Sequence of THRA (gene 7067) (P10827 whole entry, looked up, the tested form may be a part): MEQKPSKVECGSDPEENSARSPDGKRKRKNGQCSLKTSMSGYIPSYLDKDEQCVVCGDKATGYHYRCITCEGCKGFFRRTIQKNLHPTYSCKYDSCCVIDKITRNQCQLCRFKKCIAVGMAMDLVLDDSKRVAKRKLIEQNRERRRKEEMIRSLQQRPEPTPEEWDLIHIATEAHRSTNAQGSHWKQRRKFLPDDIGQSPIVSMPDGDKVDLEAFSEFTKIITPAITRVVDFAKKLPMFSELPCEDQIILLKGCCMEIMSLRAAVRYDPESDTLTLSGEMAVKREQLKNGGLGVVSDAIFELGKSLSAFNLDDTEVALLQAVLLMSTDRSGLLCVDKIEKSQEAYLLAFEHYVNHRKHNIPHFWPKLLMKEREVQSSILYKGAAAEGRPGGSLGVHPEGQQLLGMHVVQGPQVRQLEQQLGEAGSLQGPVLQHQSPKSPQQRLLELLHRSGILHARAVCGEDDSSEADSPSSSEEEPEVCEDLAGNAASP
smiles,measurement,setting,value
CC(C)C[C@H](NC(=O)[C@H](CCc1ccccc1)NC(=O)CN1CCOCC1)C(=O)N[C@@H](Cc1ccccc1)C(=O)N[C@@H](CC(C)C)C(=O)[C@@]1(C)CO1,outcome,PGR (gene 5241),inactive
O=C1Nc2ccc(Cl)cc2[C@@](C#CC2CC2)(C(F)(F)F)O1,outcome,[1],inactive
same,outcome,[2],inactive
NC(=O)n1c(O)c(C(=O)c2cccs2)c2cc(Cl)ccc21,outcome,PGR (gene 5241),inactive
COC(=O)C1=C(C)NC(COC(N)=O)=C(C(=O)OC(C)C)C1c1cccc(Cl)c1Cl (stereo not drawn),outcome,PGR (gene 5241),inactive
CC(C)C[C@H](NC(=O)[C@H](Cc1ccccc1)NC(=O)c1cnccn1)B(O)O,outcome,PGR (gene 5241),inactive
Oc1ccc(N=Nc2ccccc2)cc1,outcome,PGR (gene 5241),inactive
CC(C)(C)CC(C)(C)c1ccc(O)c(Cc2ccc(Cl)cc2Cl)c1,AC50,[3],2.83 µM (active)
same,AC50,THRA (gene 7067),12.1 µM (active)
same,AC50,THRB (gene 7068),12.2 µM (active)
same,outcome,[4],inactive
same,outcome,[5],inactive
C=C1C(CCl)(CCl)C2(Cl)C(Cl)C(Cl)C1(Cl)C2(Cl)Cl (stereo not drawn),AC50,PGR (gene 5241),8.97 µM (active)
O=C(Nc1ccc(Cl)c(Cl)c1)C1CC1,outcome,PGR (gene 5241),inactive
O=C1Cc2cc(CCN3CCN(c4nsc5ccccc45)CC3)c(Cl)cc2N1,AC50,[6],3.31 µM (active)
same,AC50,[7],6.29 µM (active)
same,AC50,[8],3.99 µM (active)
same,AC50,[9],4.78 µM (active)
same,AC50,[10],3.31 µM (active)
same,outcome,[11],inactive
same,AC50,[12],4.26 µM (active)
same,AC50,[13],4.26 µM (active)
Cc1nc(Nc2ncc(C(=O)Nc3c(C)cccc3Cl)s2)cc(N2CCN(CCO)CC2)n1,AC50,[6],0.0582 µM (active)
same,AC50,[7],3.15 µM (active)
same,AC50,[8],0.633 µM (active)
same,AC50,[9],21.7 µM (active)
same,AC50,[10],0.0574 µM (active)
same,AC50,[11],17 nM (active)
same,AC50,[12],0.0529 µM (active)
same,AC50,[13],0.0132 µM (active)
CN(C)CCOC(=O)COc1ccc(Cl)cc1,outcome,[1],inactive
same,outcome,[2],inactive
CCCCC(=O)O[C@]1(C(=O)CO)[C@@H](C)C[C@H]2[C@@H]3CCC4=CC(=O)C=C[C@]4(C)[C@@]3(F)[C@@H](O)C[C@@]21C,outcome,[2],inactive
COc1cc2ncnc(Nc3ccc(F)c(Cl)c3)c2cc1OCCCN1CCOCC1,AC50,[6],6.58 µM (active)
same,AC50,[7],10.9 µM (active)
same,AC50,[8],5.78 µM (active)
same,AC50,[9],10.8 µM (active)
same,AC50,[10],6.57 µM (active)
same,outcome,[11],inactive
same,outcome,[12],inactive
same,outcome,[13],inactive
CC(=O)NCCCS(=O)(=O)O,outcome,[1],inactive
same,outcome,[2],inactive
CN(C)C(=O)C(CCN1CCC(O)(c2ccc(Cl)cc2)CC1)(c1ccccc1)c1ccccc1,AC50,[14],63.2 nM (active) and 101 nM (active) and 190 nM (active)
same,AC50,[15],514 nM (active) and 244 nM (active) and 1.49 µM (active)
same,AC50,[16],385 nM (active) and 196 nM (active) and 1.21 µM (active)
same,AC50,[17],3 nM (active) and 2.62 µM (active)
same,outcome,[17],inactive
